Counter-ions that a name gives are not always drawn. ± gives the standard deviation of the averaged measurements.

The subject of the first assay is Escherichia coli ATCC BAA-2469. The assay is described as follows: percent growth inhibition of drug + antibiotic vs DMSO control; higher = more growth inhibition. To be noted: antibiotic (0.125x MIC): ciprofloxacin; 7 µM. On the procedure:
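Prestwick drugs tested at 20 uM and 7 uM with an antibiotic at 0.125x MIC (16 mg/L when MIC >128 mg/L) against E. coli ATCC BAA-2469 (NDM-1) in CAMHB, 384-well plates, duplicate runs. Percent growth inhibition was computed from OD600 (24 h minus 0 h) relative to DMSO wells. Drug + DMSO-only wells are also given. […]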
Take `Cc1nnc(NS(=O)(=O)c2ccc(N)cc2)s1` [Sulfamethizole]: the percent growth inhibition turned out to be 9.62 ± 10%. In the case of `O=c1[nH]c(=O)n([C@H]2C[C@H](O)[C@@H](CO)O2)cc1C(F)(F)F` [Trifluridine], the percent growth inhibition came to 4.99 ± 6.6%. In the case of `Nc1nc(O)c2ncn(CCC(CO)CO)c2n1` [Penciclovir], the percent growth inhibition was determined as 7.81 ± 16%. With `O=C1c2c(O)ccc(O)c2C(=O)c2c(NCCNCCO)ccc(NCCNCCO)c21` [Mitoxantrone dihydrochloride], the percent growth inhibition was found to be 6.59 ± 1.5%. In the case of `OC(CCN1CCCC1)(c1ccccc1)C1CCCCC1` (stereo not given) [Procyclidine hydrochloride], the percent growth inhibition is 10.9 ± 16%. Same read-out and setting: next, `CC(C)(C)C(=O)OCOC(=O)[C@@H]1N2C(=O)[C@@H](/N=C/N3CCCCCC3)[C@H]2SC1(C)C` [Pivmecillinam hydrochloride]: 2.89 ± 3.3%; `C#C[C@]1(OC(C)=O)CC[C@H]2[C@@H]3CCC4=C[C@@H](OC(C)=O)CC[C@@H]4[C@H]3CC[C@@]21C` [Ethynodiol diacetate]: 5.09 ± 12%.

The same assay, now with this note: antibiotic (0.125x MIC): ciprofloxacin; 20 µM.
Take `O=C1OCCN1/N=C/c1ccc([N+](=O)[O-])o1` [Furazolidone]: the percent growth inhibition was 102 ± 2.7%. With `Cc1nnc(NS(=O)(=O)c2ccc(N)cc2)s1` [Sulfamethizole], the percent growth inhibition amounted to 4.47 ± 6%. `CO[C@H]1/C=C/O[C@@]2(C)Oc3c(C)c(O)c4c(O)c(c(/C=N/N5CCN(C6CCCC6)CC5)c(O)c4c3C2=O)NC(=O)/C(C)=C\C=C\[C@H](C)[C@H](O)[C@@H](C)[C@@H](O)[C@@H](C)[C@H](OC(C)=O)[C@@H]1C` [Rifapentine]: the percent growth inhibition is 99.9 ± 4.6%. Turning to `O=c1[nH]c(=O)n([C@H]2C[C@H](O)[C@@H](CO)O2)cc1C(F)(F)F` [Trifluridine], the percent growth inhibition was 25.5 ± 3.5%. `Nc1nc(O)c2ncn(CCC(CO)CO)c2n1` [Penciclovir]: the percent growth inhibition was -2.9 ± 7.2%. Consider `O=C1c2c(O)ccc(O)c2C(=O)c2c(NCCNCCO)ccc(NCCNCCO)c21` [Mitoxantrone dihydrochloride], for which the percent growth inhibition amounted to 52.9 ± 1.9%. With `OC(CCN1CCCC1)(c1ccccc1)C1CCCCC1` (stereo not given) [Procyclidine hydrochloride], the percent growth inhibition amounted to 8.13 ± 9.2%.

With `C#C[C@]1(OC(C)=O)CC[C@H]2[C@@H]3CCC4=C[C@@H](OC(C)=O)CC[C@@H]4[C@H]3CC[C@@]21C` [Ethynodiol diacetate], the percent growth inhibition was 8.86 ± 3.1%.

Still in this assay, the particulars now being: antibiotic (0.125x MIC): gentamicin; 7 µM.
In the case of `Cn1c(=O)c2c(ncn2C)n(C)c1=O` [Caffeine], the percent growth inhibition came out at 1.53 ± 7.1%. Same read-out and setting: as for `O=C1CN(/N=C/c2ccc([N+](=O)[O-])o2)C(=O)N1` [Nitrofurantoin], the figure is 6.28 ± 5.3%; as for `O=c1[nH]c(=O)n([C@H]2C[C@H](O)[C@@H](CO)O2)cc1C(F)(F)F` [Trifluridine], 6.11 ± 0.34%; as for `COc1cc(NS(=O)(=O)c2ccc(N)cc2)nc(OC)n1` [Sulfadimethoxine], 1.55 ± 1.5%. Take `Oc1c(Cl)cc(Cl)c2cccnc12` [Chloroxine]: the percent growth inhibition turned out to be 40 ± 13%.

Regarding `COc1ccccc1OCC(O)CO` (stereo not given) [Guaifenesin], the percent growth inhibition was found to be 2.34 ± 2.3%. Consider `O=C(Nc1ccc([N+](=O)[O-])cc1Cl)c1cc(Cl)ccc1O` [Niclosamide], for which the percent growth inhibition was 10.1 ± 2%. Turning to `Oc1c(Cl)cc(Cl)c(Cl)c1Cc1c(O)c(Cl)cc(Cl)c1Cl` [Hexachlorophene], the percent growth inhibition was 21.4 ± 16%.

As to `CO/N=C(\C(=O)N[C@@H]1C(=O)N2C(C(=O)O)=C(COC(N)=O)CS[C@H]12)c1ccco1` [Cefuroxime sodium salt], the percent growth inhibition is -0.221 ± 4.4%.

Still in this assay, the particulars now being: antibiotic (0.125x MIC): gentamicin; 20 µM.
With `O=C1OCCN1/N=C/c1ccc([N+](=O)[O-])o1` [Furazolidone], the percent growth inhibition was found to be 113 ± 20%.

Take `CC1=C(/C=C/C(C)=C/C=C/C(C)=C\C(=O)O)C(C)(C)CCC1` [Isotretinoin]: the percent growth inhibition is 12.7 ± 20%.

Take `Oc1c(Cl)cc(Cl)c2cccnc12` [Chloroxine]: the percent growth inhibition worked out at 112 ± 19%.

Still in this assay, the particulars now being: antibiotic (0.125x MIC): meropenem; 7 µM.
Turning to `CC[C@H]1OC(=O)[C@H](C)[C@@H](O[C@H]2C[C@@](C)(OC)[C@@H](O)[C@H](C)O2)[C@H](C)[C@@H](O[C@@H]2O[C@H](C)C[C@H](N(C)C)[C@H]2O)[C@](C)(O)C[C@@H](C)CN(C)[C@H](C)[C@@H](O)[C@]1(C)O` [Azithromycin], the percent growth inhibition worked out at 20.7 ± 7.2%. Consider `Nc1nc(=S)c2ncn([C@@H]3O[C@H](CO)[C@@H](O)[C@H]3O)c2[nH]1` [Thioguanosine], for which the percent growth inhibition turned out to be 34.2 ± 1.9%. As to `Cc1cc(N)c2ccccc2[n+]1CCCCCCCCCC[n+]1c(C)cc(N)c2ccccc21` [Dequalinium dichloride], the percent growth inhibition is -1.34 ± 1.8%. Take `O=C1CN(/N=C/c2ccc([N+](=O)[O-])o2)C(=O)N1` [Nitrofurantoin]: the percent growth inhibition turned out to be 2.1 ± 2.9%. Take `Nc1c2ccccc2nc2ccccc12` [Aminacrine]: the percent growth inhibition came out at 13.7 ± 12%. For the compound `COc1ccccc1OCC(O)CO` (stereo not given) [Guaifenesin], the percent growth inhibition is -4.21 ± 1.2%. As to `CCCCCCCCNC(C)C(O)c1ccc(SC(C)C)cc1` (stereo not given) [Suloctidil], the percent growth inhibition was 1.25 ± 3.5%.

Still in this assay, the particulars now being: antibiotic (0.125x MIC): meropenem; 20 µM.
Regarding `O=C1OCCN1/N=C/c1ccc([N+](=O)[O-])o1` [Furazolidone], the percent growth inhibition was found to be 113 ± 20%. For the compound `CC[C@H]1OC(=O)[C@H](C)[C@@H](O[C@H]2C[C@@](C)(OC)[C@@H](O)[C@H](C)O2)[C@H](C)[C@@H](O[C@@H]2O[C@H](C)C[C@H](N(C)C)[C@H]2O)[C@](C)(O)C[C@@H](C)CN(C)[C@H](C)[C@@H](O)[C@]1(C)O` [Azithromycin], the percent growth inhibition was determined as 50.1 ± 20%. For the compound `CO[C@H]1/C=C/O[C@@]2(C)Oc3c(C)c(O)c4c(O)c(c(/C=N/N5CCN(C6CCCC6)CC5)c(O)c4c3C2=O)NC(=O)/C(C)=C\C=C\[C@H](C)[C@H](O)[C@@H](C)[C@@H](O)[C@@H](C)[C@H](OC(C)=O)[C@@H]1C` [Rifapentine], the percent growth inhibition was determined as 96.3 ± 5.3%. On the same count and under the same terms, as for `Nc1nc(=S)c2ncn([C@@H]3O[C@H](CO)[C@@H](O)[C@H]3O)c2[nH]1` [Thioguanosine], the figure is 81.6 ± 9.8%; as for `Cc1cc(N)c2ccccc2[n+]1CCCCCCCCCC[n+]1c(C)cc(N)c2ccccc21` [Dequalinium dichloride], 34.5 ± 0.8%.

Consider `Nc1c2ccccc2nc2ccccc12` [Aminacrine], for which the percent growth inhibition was 40.9 ± 17%.

The record behind these values is the supplement of paper PMC6658780.
